The values that follow come from ChEMBL document CHEMBL4513216, “Probing the Open Global Health Chemical Diversity Library for Multistage-Active Starting Points for Next-Generation Antimalarials” (ACS Infect Dis, 2020).

About 2,100 (3.2%) of roughly 65,000 compounds showed an effect of 50% or more. The median lay at about -52%. Only a selection was taken, and strong results are over-represented in it overall.

For this assay, the system named is Plasmodium falciparum. Put plainly: Screen against P. falciparum Asexual Blood Stage (ABS), at 5uM. Format: functional, Dd2. Particulars: tested at 5 uM.
Regarding `COc1cc(CNC(C)Cn2ccnc2)cc2c1OCO2` (stereo not given), the INHIBITION is recorded as -46.3%.

Turning to `Fc1ccc2c(c1)C1(CCNCC1)CC2OCC1CC1` (stereo not given), the INHIBITION turned out to be 70.1%.

In the case of `O[C@@H]1CC(CNCc2ccc(Cl)cc2)(COc2cccnc2)C[C@@H]1O` (stereo not given in full), the INHIBITION is 70.3%.

As for `Cc1cc(CN2CCC(CNS(=O)(=O)c3ccc(Br)s3)CC2)c(C)o1`, the INHIBITION turned out to be 91.6%.

On to `O=C(c1[nH]nc(C2CC2)c1Cl)N1CCN(S(=O)(=O)c2ccccc2)CC1`, for which the INHIBITION is 75.8%.

Regarding `O=C(N1CCCO1)[C@]12COC[C@H]1CN(Cc1cccnc1)C2`, the INHIBITION is reported as -58.8%.

Consider `Cc1ccc(CN2CCC3(CCN(Cc4ccncc4)CC3)CC2)cc1`, for which the INHIBITION turned out to be 78.3%.

In the case of `c1cc(CO[C@@H]2CC[C@H]3[C@H]2OCCN3Cc2ccoc2)ccn1`, the INHIBITION is on record as -169%.

Regarding `Cc1nocc1C(=O)N1CCOC2(COCCN(C(C)C)C2)C1` (stereo not given), the INHIBITION is recorded as -62.3%.

On to `O=C(Cc1cccs1)N1CC[C@H]2[C@H]1CCN2Cc1cccnc1`, for which the INHIBITION is listed as 19.8%.

Regarding `CC[C@H]1CN2CC[C@H]1C[C@@H]2CNC(=O)NC1CCCCC1`, the INHIBITION is -27.6%.

Turning to `CN1CC=C(c2noc(CCC(=O)N3CCOCC3)n2)CC1`, the INHIBITION is recorded as -132%.

With `O=C(c1[nH]c2ccc(Cl)cc2c1Cl)N1CCC2(CC1)OCCO2`, the INHIBITION was -37.1%.

Take `COCCNC(=O)c1cn(C(C)(C)C)c2ncccc12`: the INHIBITION is recorded as -129%.

As to `Cc1ccc(C(=O)N2C[C@H]3CNC[C@H]3C2)cn1`, the INHIBITION is reported as -104%.

With `CNC(=O)c1cn(C(C)(C)C)c2ncccc12`, the INHIBITION was -148%.

On to `COCCNC(=O)[C@H]1CN2CCC1C[C@@H]2Cn1cc(C(C)(C)C)nn1` (stereo not given in full), for which the INHIBITION is listed as -65.8%.

Regarding `O=C(c1cn(Cc2ccccc2)c2ncccc12)N1CCCCC1`, the INHIBITION was determined as -11.9%.

`COc1cccc(CC(C)NC(=O)NCCNC(C)=O)c1` (stereo not given): the INHIBITION is listed as -47.5%.

As for `CCOCCC(=O)N1C[C@@H]2CC[C@H]1CN(Cc1ccncc1)C2`, the INHIBITION was found to be -31.8%.

As for `Cc1cc(C(=O)N2CCC3(CCN3Cc3ccc(F)cc3)C2)no1` (stereo not given), the INHIBITION amounted to 4.88%.

For the compound `CN1CCC2(CCCN(c3nccc(C(F)(F)F)n3)C2)CC1`, the INHIBITION stood at 79.4%.

Turning to `COCCOc1ccccc1CNCC1COC2(CCCC2)O1` (stereo not given), the INHIBITION came to 74.3%.

In the case of `Fc1cccnc1N1CCOCC2(CCCNC2)C1` (stereo not given), the INHIBITION worked out at 34.8%.

Turning to `COc1cccc(CN2CCN3C(=O)NC[C@H]3C2)n1`, the INHIBITION is -90.1%.

For `NCC1[C@H]2CN(Cc3ccccc3F)C[C@@H]12` (stereo not given in full), the INHIBITION is 68.2%.

On to `Cc1nc(C2CCNCC2)cc(N(C)Cc2cc3cc(F)ccc3[nH]2)n1`, for which the INHIBITION is recorded as 75.9%.

As for `CCOc1ccc(CNCCCn2ccnc2)cc1Br`, the INHIBITION is on record as 80.1%.

Regarding `COc1cc(C)c(-c2ccc(F)c3c2OC(CN)C3)cc1C` (stereo not given), the INHIBITION is reported as 83.8%.

Take `Cc1cc(CN2C[C@@H]3CCCO[C@@H]3[C@H](NS(C)(=O)=O)C2)no1`: the INHIBITION was -28.3%.

As for `COCC(=O)NC(C)Cc1cccc(OC)c1` (stereo not given), the INHIBITION was -118%.

Turning to `Cc1cc(-n2cccn2)ccc1CN1CCOCC(CN(C)C)C1` (stereo not given), the INHIBITION is reported as 73%.

With `CCOCC(O)CN1CCN(C(=O)Cc2cccc(Cl)c2)CC1` (stereo not given), the INHIBITION was -87.1%.

Consider `Cc1cccc(CN2CC3C[C@]3(NC(=O)c3ccco3)C2)n1` (stereo not given in full), for which the INHIBITION is given as -83.2%.

Regarding `Cc1csc([C@@H]2C[C@@H]3CCN(Cc4cc(C)on4)C[C@H]3O2)n1`, the INHIBITION was -19.3%.

Regarding `c1cc(COC[C@]23COC[C@H]2CN(Cc2ccncc2)C3)ccn1`, the INHIBITION is on record as -118%.

Turning to `C[C@@H]1CN(C(=O)C2CCS(=O)(=O)CC2)CC[C@@]1(O)C1CCOCC1`, the INHIBITION was 71.2%.

On to `CC1CCN(CCNCc2cc(-c3ccccc3)cn3nnnc23)CC1`, for which the INHIBITION was 70.1%.

`CCC(CN1CCCC1)NC(=O)C1(c2cccc(F)c2)CC1` (stereo not given): the INHIBITION is 84.7%.

For the compound `CSc1nccc(N2CCN(C)C3(CCNC(=O)CC3)C2)n1` (stereo not given), the INHIBITION is listed as -69.1%.

Consider `COc1ccccc1CC(=O)N(CCN1CCOCC1)Cc1ccco1`, for which the INHIBITION was -29.3%.

On to `CC(O)CN1CCC(CNCc2cccc(C(F)(F)F)c2)CC1` (stereo not given), for which the INHIBITION is listed as 83.1%.

For the compound `CCc1ccc(-c2cc(C(F)(F)F)nc(N3CCC(N)CC3)n2)cc1`, the INHIBITION amounted to 82.4%.

For the compound `COc1ccc(CCN)cc1-c1ccc(C(N)=O)cc1`, the INHIBITION was determined as 10.7%.

As for `OC(CNC1CCSCC1)c1cccc(OCc2ccccc2)c1` (stereo not given), the INHIBITION turned out to be 74.4%.

Turning to `OC1(c2ccc(F)cc2)CCN(Cc2ccccc2N2CCCC2)CC1`, the INHIBITION was found to be 71.9%.

Consider `Cc1cccnc1N1CC2(CCN(Cc3cccnc3)C2)C1`, for which the INHIBITION is -50.1%.

Regarding `CC(C)C[C@H](N)COc1cccc(F)c1Oc1cccc(Cl)c1`, the INHIBITION came to 85.5%.

Regarding `CN1CCC2(CC1)CNC(=O)c1ccccc1O2`, the INHIBITION is -102%.

Consider `CC(C)CCN1C[C@@H]2C[C@H](C(=O)Nc3cccnc3)[C@H](C1)O2`, for which the INHIBITION is -112%.
